# Of roughly 7,900 targets only a part is listed; those with a hit were picked by preference. About 0.6% of all pairs of compound and target were hits. Values without a mark were called inactive.
# What was measured:
# Assay in all cases: log2 fold change, soluble protein after heating vs DMSO (PISA); higher = thermal stabilisation; K562 cells, 10 uM, 30 min; active = over 0.2 and 3.5 SD of the protein, either way, in both replicates (recomputed)
# [1] = compound: COC1=CC=C(C=C1)CN2C=CC3=C2C=C(C=C3)C(=O)NO
# Outline: (§1)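 K562 cells (2×10^6 cells/mL) were treated with 10 μM compound for 30 min, and aliquots were heated for 3 min over 48°C-58°C. Pooled aliquots were extracted in PBS with 0.5% NP-40 at 4°C, and the supernatant after 21,000xg for 90 min was measured by TMTpro 16plex LC-MS/MS with channel sums equalised. Reported thermal stability, relative to control samples and from duplicates, is a log2 fold change.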
# filanesib = compound: CON(C)C(=O)N1N=C(c2cc(F)ccc2F)S[C@@]1(CCCN)c1ccccc1 [filanesib]
# Outline: as §1
# zotarolimus = compound: CO[C@H]1C[C@@H]2CC[C@@H](C)[C@@](O)(O2)C(=O)C(=O)N2CCCC[C@H]2C(=O)O[C@H]([C@H](C)C[C@@H]2CC[C@H](n3cnnn3)[C@H](OC)C2)CC(=O)[C@H](C)/C=C(\C)[C@@H](O)[C@@H](OC)C(=O)[C@H](C)C[C@H](C)/C=C/C=C/C=C/1C [zotarolimus]
# Outline: as §1
# idasanutlin = compound: COc1cc(C(=O)O)ccc1NC(=O)[C@@H]1N[C@@H](CC(C)(C)C)[C@](C#N)(c2ccc(Cl)cc2F)[C@H]1c1cccc(Cl)c1F [idasanutlin]
# Outline: as §1
# alisertib = compound: COc1cc(Nc2ncc3c(n2)-c2ccc(Cl)cc2C(c2c(F)cccc2OC)=NC3)ccc1C(=O)O [alisertib]
# Outline: as §1
# [2] = compound: COc1cc2nc(-c3cc(F)ccc3O)nc(N[C@@H]3CNC[C@H]3C(C)(C)O)c2cc1OC
# Outline: as §1
# gefitinib = compound: COc1cc2ncnc(Nc3ccc(F)c(Cl)c3)c2cc1OCCCN1CCOCC1 [gefitinib]
# Outline: as §1
# [3] = compound: COc1cccc2cc(-c3nc([C@H]4CC[C@H](C(=O)O)CC4)n4ncnc(N)c34)[nH]c12
# Outline: as §1
# lapatinib = compound: CS(=O)(=O)CCNCc1ccc(-c2ccc3ncnc(Nc4ccc(OCc5cccc(F)c5)c(Cl)c4)c3c2)o1 [lapatinib]
# Outline: as §1
# pictilisib = compound: CS(=O)(=O)N1CCN(Cc2cc3nc(-c4cccc5[nH]ncc45)nc(N4CCOCC4)c3s2)CC1 [pictilisib]
# Outline: as §1
# UniProt Q9H2U1, sequence (Q9H2U1 whole entry, looked up): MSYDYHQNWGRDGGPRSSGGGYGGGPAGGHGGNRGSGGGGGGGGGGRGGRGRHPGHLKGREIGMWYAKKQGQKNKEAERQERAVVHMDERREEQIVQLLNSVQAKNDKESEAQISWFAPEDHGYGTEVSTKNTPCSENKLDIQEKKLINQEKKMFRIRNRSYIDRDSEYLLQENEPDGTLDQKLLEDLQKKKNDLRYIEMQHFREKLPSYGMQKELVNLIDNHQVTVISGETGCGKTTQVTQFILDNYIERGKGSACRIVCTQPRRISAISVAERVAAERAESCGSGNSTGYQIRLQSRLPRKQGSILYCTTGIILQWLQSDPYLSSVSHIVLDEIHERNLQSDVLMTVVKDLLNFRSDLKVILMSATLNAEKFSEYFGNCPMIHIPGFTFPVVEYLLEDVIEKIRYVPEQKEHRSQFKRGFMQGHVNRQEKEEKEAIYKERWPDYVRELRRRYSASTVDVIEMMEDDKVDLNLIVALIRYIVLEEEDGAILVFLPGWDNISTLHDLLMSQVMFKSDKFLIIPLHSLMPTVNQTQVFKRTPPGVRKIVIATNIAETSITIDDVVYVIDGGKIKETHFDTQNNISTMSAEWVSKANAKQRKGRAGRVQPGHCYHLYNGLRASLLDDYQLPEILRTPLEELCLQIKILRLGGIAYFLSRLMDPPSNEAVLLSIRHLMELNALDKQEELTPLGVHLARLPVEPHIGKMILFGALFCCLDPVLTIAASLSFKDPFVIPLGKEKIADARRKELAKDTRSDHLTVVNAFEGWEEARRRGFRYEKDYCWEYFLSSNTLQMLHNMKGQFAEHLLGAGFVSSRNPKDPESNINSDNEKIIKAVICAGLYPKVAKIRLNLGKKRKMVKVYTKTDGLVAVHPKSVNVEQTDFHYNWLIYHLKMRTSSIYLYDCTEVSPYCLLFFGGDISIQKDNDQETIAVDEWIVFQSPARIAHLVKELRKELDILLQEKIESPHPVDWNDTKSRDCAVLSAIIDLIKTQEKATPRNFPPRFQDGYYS
# UniProt O60231, sequence (O60231 whole entry, looked up): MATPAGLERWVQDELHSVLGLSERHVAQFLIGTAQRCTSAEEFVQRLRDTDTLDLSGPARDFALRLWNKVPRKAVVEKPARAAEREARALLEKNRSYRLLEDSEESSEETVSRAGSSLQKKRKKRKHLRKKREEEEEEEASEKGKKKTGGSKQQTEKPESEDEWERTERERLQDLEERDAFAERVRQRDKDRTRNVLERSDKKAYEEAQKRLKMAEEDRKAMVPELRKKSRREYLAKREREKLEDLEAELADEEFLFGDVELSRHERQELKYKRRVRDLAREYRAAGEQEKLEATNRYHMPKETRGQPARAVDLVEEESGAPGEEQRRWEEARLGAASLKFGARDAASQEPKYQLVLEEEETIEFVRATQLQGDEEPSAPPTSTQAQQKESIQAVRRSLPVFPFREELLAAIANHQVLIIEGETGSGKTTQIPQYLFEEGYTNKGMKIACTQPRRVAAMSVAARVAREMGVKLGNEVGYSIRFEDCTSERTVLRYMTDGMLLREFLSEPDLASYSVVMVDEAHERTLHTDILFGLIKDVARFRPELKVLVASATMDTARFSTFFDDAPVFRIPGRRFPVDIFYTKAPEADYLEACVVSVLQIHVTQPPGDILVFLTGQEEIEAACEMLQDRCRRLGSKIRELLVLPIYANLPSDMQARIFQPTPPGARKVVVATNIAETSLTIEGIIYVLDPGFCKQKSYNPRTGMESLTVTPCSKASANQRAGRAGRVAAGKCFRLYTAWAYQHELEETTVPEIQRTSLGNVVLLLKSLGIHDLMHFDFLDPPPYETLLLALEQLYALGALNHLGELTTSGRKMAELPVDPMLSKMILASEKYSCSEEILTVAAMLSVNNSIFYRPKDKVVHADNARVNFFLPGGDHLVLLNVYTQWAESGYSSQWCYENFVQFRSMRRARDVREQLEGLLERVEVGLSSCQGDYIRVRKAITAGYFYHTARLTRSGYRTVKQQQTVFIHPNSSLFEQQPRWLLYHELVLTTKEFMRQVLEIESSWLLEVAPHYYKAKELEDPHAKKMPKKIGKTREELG
# UniProt Q9NV06, sequence (Q9NV06 whole entry, looked up): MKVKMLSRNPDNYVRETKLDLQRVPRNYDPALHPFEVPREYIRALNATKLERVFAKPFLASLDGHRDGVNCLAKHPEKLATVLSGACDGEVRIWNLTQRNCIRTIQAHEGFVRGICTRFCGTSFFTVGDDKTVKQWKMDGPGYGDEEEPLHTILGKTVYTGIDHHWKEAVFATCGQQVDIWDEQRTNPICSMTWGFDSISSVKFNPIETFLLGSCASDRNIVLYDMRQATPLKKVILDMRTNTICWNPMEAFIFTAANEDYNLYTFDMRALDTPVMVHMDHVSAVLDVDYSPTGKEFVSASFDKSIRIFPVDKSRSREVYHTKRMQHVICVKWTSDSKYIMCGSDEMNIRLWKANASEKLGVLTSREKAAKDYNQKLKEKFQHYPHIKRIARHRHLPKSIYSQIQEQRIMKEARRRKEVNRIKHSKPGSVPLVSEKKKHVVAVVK
# UniProt Q96DF8, sequence (Q96DF8 whole entry, looked up): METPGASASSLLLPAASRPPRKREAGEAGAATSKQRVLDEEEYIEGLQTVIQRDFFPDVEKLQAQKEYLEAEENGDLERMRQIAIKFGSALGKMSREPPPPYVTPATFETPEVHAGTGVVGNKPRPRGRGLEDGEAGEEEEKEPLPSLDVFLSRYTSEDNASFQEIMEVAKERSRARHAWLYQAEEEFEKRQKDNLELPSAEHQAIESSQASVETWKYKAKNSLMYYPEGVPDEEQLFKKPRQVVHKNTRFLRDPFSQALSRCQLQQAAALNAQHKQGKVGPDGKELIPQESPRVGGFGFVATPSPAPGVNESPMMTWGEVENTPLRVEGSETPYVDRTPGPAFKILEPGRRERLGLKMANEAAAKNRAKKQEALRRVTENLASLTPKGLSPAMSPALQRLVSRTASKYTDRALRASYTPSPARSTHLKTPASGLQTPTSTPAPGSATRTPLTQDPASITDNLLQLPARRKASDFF
# UniProt Q8NBI2, sequence (Q8NBI2 whole entry, looked up): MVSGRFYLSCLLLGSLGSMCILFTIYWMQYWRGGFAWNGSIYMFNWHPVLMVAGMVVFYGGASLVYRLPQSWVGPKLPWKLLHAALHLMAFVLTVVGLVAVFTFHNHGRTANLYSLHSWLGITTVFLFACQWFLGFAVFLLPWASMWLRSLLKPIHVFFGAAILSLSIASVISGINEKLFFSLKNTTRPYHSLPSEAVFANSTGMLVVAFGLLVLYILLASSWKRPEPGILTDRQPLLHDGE
# UniProt Q5NDL2, sequence (Q5NDL2 whole entry, looked up): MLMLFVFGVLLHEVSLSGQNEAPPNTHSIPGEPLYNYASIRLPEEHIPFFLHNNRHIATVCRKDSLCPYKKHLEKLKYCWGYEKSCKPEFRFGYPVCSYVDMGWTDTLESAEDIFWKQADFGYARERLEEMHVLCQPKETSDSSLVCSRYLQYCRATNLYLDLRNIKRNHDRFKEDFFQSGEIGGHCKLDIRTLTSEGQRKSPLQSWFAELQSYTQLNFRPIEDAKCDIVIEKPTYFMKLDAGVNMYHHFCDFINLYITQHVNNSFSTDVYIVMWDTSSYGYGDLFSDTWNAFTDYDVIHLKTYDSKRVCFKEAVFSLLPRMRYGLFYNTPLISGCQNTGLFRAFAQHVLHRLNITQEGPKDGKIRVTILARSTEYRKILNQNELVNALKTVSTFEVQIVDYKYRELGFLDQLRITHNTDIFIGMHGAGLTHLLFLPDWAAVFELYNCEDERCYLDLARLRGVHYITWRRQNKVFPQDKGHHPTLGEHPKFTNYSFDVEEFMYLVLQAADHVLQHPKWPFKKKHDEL
# UniProt P17844, sequence (P17844 whole entry, looked up): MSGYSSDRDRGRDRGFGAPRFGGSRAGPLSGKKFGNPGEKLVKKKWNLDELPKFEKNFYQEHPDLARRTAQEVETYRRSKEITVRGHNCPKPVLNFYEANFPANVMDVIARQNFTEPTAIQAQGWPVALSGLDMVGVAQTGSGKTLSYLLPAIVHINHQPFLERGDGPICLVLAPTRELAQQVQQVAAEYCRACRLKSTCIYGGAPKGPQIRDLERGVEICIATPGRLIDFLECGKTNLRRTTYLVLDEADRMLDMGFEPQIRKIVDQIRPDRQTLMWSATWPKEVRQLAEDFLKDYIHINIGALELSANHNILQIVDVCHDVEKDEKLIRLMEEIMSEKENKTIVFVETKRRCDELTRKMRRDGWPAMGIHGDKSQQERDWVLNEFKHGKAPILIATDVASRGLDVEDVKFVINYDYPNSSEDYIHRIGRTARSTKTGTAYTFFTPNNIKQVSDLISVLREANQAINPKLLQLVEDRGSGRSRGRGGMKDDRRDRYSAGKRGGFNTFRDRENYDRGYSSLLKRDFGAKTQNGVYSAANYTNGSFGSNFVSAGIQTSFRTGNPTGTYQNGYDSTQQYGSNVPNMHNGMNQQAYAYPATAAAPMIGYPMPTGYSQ
# UniProt Q6IAN0, sequence (Q6IAN0 whole entry, looked up): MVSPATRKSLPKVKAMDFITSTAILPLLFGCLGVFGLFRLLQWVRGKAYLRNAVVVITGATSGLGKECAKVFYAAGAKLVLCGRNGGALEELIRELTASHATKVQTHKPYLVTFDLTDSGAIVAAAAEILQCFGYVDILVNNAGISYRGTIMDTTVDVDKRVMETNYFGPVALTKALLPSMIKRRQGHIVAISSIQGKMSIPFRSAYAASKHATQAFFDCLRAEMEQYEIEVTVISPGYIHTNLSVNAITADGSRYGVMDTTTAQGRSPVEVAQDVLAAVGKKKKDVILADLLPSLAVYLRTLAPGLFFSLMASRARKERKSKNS
# UniProt P09668, sequence (P09668 whole entry, looked up): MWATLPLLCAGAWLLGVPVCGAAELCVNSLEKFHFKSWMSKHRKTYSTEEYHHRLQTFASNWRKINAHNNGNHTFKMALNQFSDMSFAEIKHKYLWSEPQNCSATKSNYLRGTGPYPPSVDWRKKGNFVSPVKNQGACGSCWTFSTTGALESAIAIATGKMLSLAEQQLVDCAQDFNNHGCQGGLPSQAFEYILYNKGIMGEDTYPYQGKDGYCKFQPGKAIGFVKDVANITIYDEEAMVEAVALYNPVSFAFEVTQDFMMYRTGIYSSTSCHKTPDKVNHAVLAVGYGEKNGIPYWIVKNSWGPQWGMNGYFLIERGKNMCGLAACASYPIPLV
Target,log2 fold change [1],log2 fold change (filanesib),log2 fold change (zotarolimus),log2 fold change (idasanutlin),log2 fold change (alisertib),log2 fold change [2],log2 fold change (gefitinib),log2 fold change [3],log2 fold change (lapatinib),log2 fold change (pictilisib)
CTSH (UniProt P09668),0.066,-0.072,-0.046,0.029,-0.06,0.021,0.025,0.084,0.018,0.019
EEF1AKNMT (UniProt Q8N6R0),-0.256,-0.052,0.096,0.013,-0.035,0.037,0.065,-0.037,-0.014,0
DBNL isoform 3 (UniProt Q9UJU6),0.096,0.006,-0.018,0.02,0.025,-0.002,0.021,-0.016,0.016,0.027
CYB561A3 isoform 2 (UniProt Q8NBI2),-0.026,-0.073,0.011,-0.066,0.041,0.023,-0.06,0.088,-0.019,0.263
DNTTIP2 (UniProt Q5QJE6),-0.095,0.217,0.061,0.267,-0.072,-0.09,-0.014,-0.002,0,0.008
EXOC4 (UniProt Q96A65),0.029,0.009,0.065,-0.052,-0.002,0.164,0.002,-0.086,0.008,-0.059
CTSL (UniProt P07711),-0.143,0.316 (active),-0.041,0.125,-0.099,0.044,0.025,0.086,0.087,0.057
DAB2 (UniProt P98082),-0.009,0.079,0,-0.055,-0.081,0.155,0.024,0.011,-0.005,0.071
DDB1 (UniProt Q16531),-0.024,-0.015,-0.017,-0.029,-0.06,0.006,-0.012,0.061,-0.022,0.025
DHRS7B (UniProt Q6IAN0),0.012,0.03,-0.058,-0.03,0.012,0.335 (active),0.056,-0.025,0.109,-0.143
FADS1 (UniProt F5GYH4),-0.373,,,,,,,,,
E2F4 (UniProt Q16254),-0.024,-0.034,0.042,0.006,-0.056,-0.098,0.003,0.059,0.047,0.044
DCTN1 isoform 4 (UniProt Q14203),-0.007,0.047,0.095,0.012,-0.045,0.007,0.042,-0.083,-0.007,-0.135
DMXL1 (UniProt Q9Y485),0.023,0.046,-0.008,-0.012,-0.003,0.02,-0.029,-0.003,-0.02,-0.015
DCAF13 (UniProt Q9NV06),-0.083,0.333,-0.01,0.17,-0.067,-0.047,-0.063,-0.112,0.083,-0.103
DHX16 (UniProt O60231),0.008,0.096,0.023,-0.03,-0.079,0.028,0.043,0.04,0.02,-0.012
FAM117A (UniProt Q9C073),0.105,-0.025,0.008,0.076,0,-0.059,-0.004,0.024,-0.026,-0.019
DUS3L (UniProt Q96G46),0.069,0.018,0.001,0.011,-0.071,0.01,0.02,0.035,-0.037,-0.181
EFL1 (UniProt Q7Z2Z2),-0.021,-0.069,0.022,-0.071,-0.013,0.042,0.019,0.033,-0.034,-0.016
EOGT (UniProt Q5NDL2),-0.026,0.053,0.013,0.036,0.028,0.056,0.008,-0.021,0.068,0.007
FAAP100 (UniProt Q0VG06),-0.008,-0.012,-0.025,0.055,-0.044,-0.095,0.036,0.004,0.011,-0.067
DDX5 (UniProt P17844),0.118,0.013,0.062,0.024,0.006,0.088,0.031,0.004,0.02,0.097
DPYSL2 (UniProt Q16555),-0.082,0.006,-0.06,0.029,0.093,0.055,-0.041,0.038,0.029,0.262 (active)
CTSA (UniProt P10619),0.01,-0.111,-0.024,0.015,0.029,0.023,0.1,0.065,0.045,0.038
DHX36 (UniProt Q9H2U1),0.04,0.119,0.024,0.017,0.025,0.017,-0.127,0.059,0.025,-0.038
EIF2S3 (UniProt P41091),-0.028,0.119,0,0.07,-0.068,0.002,-0.033,-0.07,0.004,-0.027
ESS2 (UniProt Q96DF8),-0.022,0.046,-0.019,0.052,-0.125,-0.037,-0.088,0.005,0.073,-0.083
DBR1 (UniProt Q9UK59),0.051,0.036,-0.003,0.015,-0.018,0.017,-0.049,0.054,-0.021,-0.064
EDC3 (UniProt Q96F86),0.02,0.112,-0.156,0.065,0.02,0.046,-0.013,-0.337,-0.019,-0.187
DNAJC7 (UniProt Q99615),0.037,-0.025,0.07,-0.043,-0.044,-0.031,0.068,-0.031,0,0.014

# Reference: the supplement of paper PMC10849652
